Out of some 16,000 compounds screened, about 5,700 (36%) were called active. Roughly 24% stayed inconclusive and do not appear here. This is one part of the list. Unmarked numbers belong to inactive results. Calls follow the shape of the dose curve; as a rule, active = well fitted curve in the direction sought with a large enough effect; inconclusive = small, poorly fitted or top-dose-only effect, or effect the other way; inactive = no such curve, though single readings can be large or run the other way.

The AC50 is the midpoint of the concentration-response curve, whichever way the signal moves.
% is scaled to controls: 0 for no effect and ±100 for the full control effect.

Chain of Cytochrome P450 1A2 (Homo sapiens) (P05177 whole entry, looked up): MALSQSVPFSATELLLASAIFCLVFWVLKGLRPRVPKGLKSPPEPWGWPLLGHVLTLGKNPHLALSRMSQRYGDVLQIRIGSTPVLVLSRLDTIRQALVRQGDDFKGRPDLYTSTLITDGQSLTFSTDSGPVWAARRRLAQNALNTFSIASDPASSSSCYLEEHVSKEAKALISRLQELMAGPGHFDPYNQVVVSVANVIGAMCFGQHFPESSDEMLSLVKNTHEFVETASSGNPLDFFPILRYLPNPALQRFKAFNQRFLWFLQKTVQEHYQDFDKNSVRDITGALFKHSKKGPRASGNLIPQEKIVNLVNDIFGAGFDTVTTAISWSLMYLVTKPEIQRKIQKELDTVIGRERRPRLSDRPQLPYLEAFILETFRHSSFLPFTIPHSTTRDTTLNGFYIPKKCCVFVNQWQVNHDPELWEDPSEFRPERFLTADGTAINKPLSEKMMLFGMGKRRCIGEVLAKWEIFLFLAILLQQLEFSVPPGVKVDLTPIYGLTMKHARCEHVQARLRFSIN

The test addresses Cytochrome P450 1A2 (Homo sapiens) (UniProt P05177). Briefly: Cytochrome panel assay with activity outcomes. To be noted: recombinant CYP, pro-luciferin dealkylation, luminescence, p450-cyp1a2; series mostly up to 57.1 µM.
Consider `Cc1cnc(CNc2ncncc2-c2ccccc2C(F)(F)F)cn1`, for which the AC50 result is “inactive”.
For `O=C(CCCCCn1c(=O)[nH]c2ccsc2c1=O)NCc1ccc2c(c1)OCO2`, the AC50 is 14.1 µM (active).
Same read-out and setting: the same measure for `CCCCNC(=O)C(=O)NC(C)CCc1ccccc1` (stereo not drawn): 15.8 µM (active).
With `NNC(=O)CCc1ccc2ccc3ccccc3c2c1`, the AC50 is 0.0316 µM (active).
With `CCCNC(=O)OC[C@@H]1O[C@H](CCO/N=C(\C)CCN2CCCc3nc(C)c(C)cc32)C=C[C@@H]1Oc1ccc(OC)cc1`, the activity, negative = inhibition is 0.587% [at 11.4 µM].
Still for that read-out and setting: to `N=C(N)SCCc1ccncc1` belongs -17.8% [at 2.29 µM].
For `NC(=S)Nc1cccc2cccnc12`, the AC50 is 12.6 µM (active).
On to `CS(=O)(=O)N1CCC2(CCN(C(c3ccccc3)c3ccccc3)CC2)CC1`, for which the AC50 result is “inactive”.
Same read-out and setting: the same measure for `O=C(NCc1ccc(F)cc1)C(c1ccncc1)N(C(=O)c1csnn1)C1CC1` (stereo not drawn): “inactive”.
Take `Cc1nc(N=Nc2cc(S(=O)(=O)O)ccc2S(=O)(=O)O)c(COP(=O)(O)O)c(C=O)c1O`: the AC50 entry was “inactive”.
With `Cc1ccc(N=Nc2ccc(N)cc2C)c(S(N)(=O)=O)c1`, the AC50 was 0.501 µM (active).
For `COc1cccc([C@@H]2Oc3ccc(OC)cc3/C(=N/O[C@@H](C)c3cn([C@H]4COC[C@H]4O)nn3)[C@@H]2O)c1`, the activity, negative = inhibition was 8.26% [at 11.4 µM].
In the case of `O=C(COc1ccc(Cl)cc1)N1CCN(Cc2ccc3c(c2)OCO3)CC1`, the AC50 is 5.01 µM (active).
In the case of `O=C(c1cc(Cl)c(=O)n(Cc2ccc(Cl)cc2)c1)N1CCOCC1`, the AC50 result was “inactive”.
`CC(=O)CC(=O)Nc1ccc2ccccc2c1`: the AC50 was 2 µM (active).
For the molecule `Cc1ncc([N+](=O)[O-])n1CC(C)O` (stereo not drawn), the AC50 result was “inactive”.
Same read-out and setting: the same measure for `CC(=O)Nc1ccc(NC(=O)C/C(C)=N/NC(=O)C(=O)N2CCCC2)cc1`: “inactive”; for `Fc1ccc(Nc2ccnc(-c3ccccc3C(F)(F)F)n2)cc1`: 2 µM (active).
With `Cc1ccc(-c2nn3c(C)nnc3c3ccccc23)cc1S(=O)(=O)NCc1ccccc1`, the AC50 entry was “inactive”.
Same read-out and setting: to `O=c1c(-c2cccs2)nc2cnc(Oc3cccc(Cl)c3)nc2n1C[C@H]1CCCO1` belongs 3.16 µM (active); to `CN[C@]1(C)[C@@H]2CC[C@@H](C2)C1(C)C`, “inactive”.
Still for that read-out and setting: to `CCC(C)C1NC(=S)N(C2CCCCC2)C1=O` (stereo not drawn) belongs “inactive”.
Still for that read-out and setting: to `Nc1c2c(=O)oc(-c3ccccc3)cc2nn1-c1ccccc1` belongs 2.24 µM (active).
Consider `O=C(c1cccc(F)c1)N1CCC2(CCCN(Cc3cc(C(F)(F)F)cc(C(F)(F)F)c3)C2)CC1`, for which the AC50 result was “inactive”.
Consider `Cc1c(Cl)c([N+](=O)[O-])nn1Cc1ccc(C(=O)N/N=C\c2cc(Cl)ccc2O)o1`, for which the AC50 is 1.58 µM (active).
The same measure, in the same setting: to `CCCCOC(=O)CCc1c(C)[nH]c(=O)c(C#N)c1C` belongs “inactive”; to `c1ccc(CNc2ccnc(-c3cccnc3)n2)cc1`, 0.251 µM (active).
Same read-out and setting: to `COc1ccc(OC)c(C2C(C(=O)Nc3nc4ccccc4s3)=C(C)NC3=C2C(=O)CCC3)c1` (stereo not drawn) belongs 1.41 µM (active); to `CC(=O)[C@@H]1[C@@H]2C(=O)N(C3CCCCC3)C(=O)[C@@H]2C2c3ccccc3C=CN21` (stereo partly drawn), 15.8 µM (active).
`CN(C)C(=O)c1ccc(-c2nccc(N(C)Cc3ccco3)n2)cc1`: the AC50 was 12.6 µM (active).
As for `C[C@@]1(CCOCc2ccccc2)NC(=O)NC1=O`, the activity, negative = inhibition is -13.5% [at 11.4 µM].
Same read-out and setting: to `C[C@H](N)CCCC(C)(C)O` belongs -3.97% [at 25.6 µM].
For the molecule `COCCn1c(=O)c(-c2ccc(F)cc2)nc2cncnc21`, the AC50 is 0.501 µM (active).
For `CC(C)=NOCc1cccc(-c2cc(-c3ccccc3)no2)c1`, the activity, negative = inhibition is 1.37% [at 11.4 µM].
Still for that read-out and setting: the same measure for `O=C1[C@H]2[C@H]3[C@H](O)[C@H](O)C/C(=N/OC[C@@H](O)COCc4ccco4)[C@H]3CC[C@@H]2C(=O)N1C[C@@H]1CCCO1`: -17.3% [at 11.4 µM].
Regarding `Cc1nc2cnc(Oc3cccc(Cl)c3)nc2n(CCc2ccccc2)c1=O`, the AC50 was 12.6 µM (active).
For `Cc1cc(C(F)F)n2nc(C(=O)Nc3cccnc3Cl)nc2n1`, the AC50 result was “inactive”.
Still for that read-out and setting: to `CCOC(=O)c1[nH]c2cc(OC)c(OC)cc2c1NC(=O)c1ccc2c(c1)OCO2` belongs 2.24 µM (active); to `Cc1nc2ncnn2c(C)c1CCC(=O)Nc1ccc(S(=O)(=O)N2CCCCCC2)cc1`, “inactive”; to `CCCC1(C(=O)OC)C=C2C(=C(C(C)C)C(=O)C2C)CN1` (stereo not drawn), “inactive”.
Consider `Cc1[nH]n(-c2ccc(S(=O)(=O)O)cc2)c(=O)c1N=Nc1ccccc1`, for which the activity, negative = inhibition is -10.5% [at 11.4 µM].
Consider `O=C(CC(c1ccccc1)c1ccccc1)Nc1ccc2c(c1)OCCO2`, for which the AC50 was 10 µM (active).
`O=[N+]([O-])c1nccn1C[C@H](O)CN1CCCCC1`: the activity, negative = inhibition is 4.83% [at 11.4 µM].
For the molecule `O=C1Nc2cc(Cl)c(Cl)cc2N(O)N1c1ccc(Cl)c(Cl)c1`, the AC50 entry was “inactive”.
As to `CC1=CC(=O)C=CC1(C)C(Cl)(Cl)Cl` (stereo not drawn), the AC50 result is “inactive”.
The same measure, in the same setting: to `Cc1occc1C(=O)NNC(=O)c1ccc(F)cc1` belongs “inactive”; to `COCCN=C1Sc2nc3c(C)cccc3cc2CN1Cc1ccco1`, 0.631 µM (active).
Same read-out and setting: to `Cn1cccc1C(=O)N1CCC2(CCCN(c3ccc(-c4ccccc4)cc3)C2)CC1` belongs 15.8 µM (active); to `CC[N+](CC)(CC(=O)Nc1c(C)cccc1C)Cc1ccccc1`, “inactive”; to `c1cncc(CNc2nc(-c3ccoc3)nc3ccccc23)c1`, 0.398 µM (active).
The same measure, in the same setting: to `FC(F)(F)c1cc(CN2CCC3(CCNCC3)CC2)cc(C(F)(F)F)c1` belongs “inactive”.
With `C[N+](C)(CCCCCC[N+](C)(C)CCCN1C(=O)c2cccc3cccc(c23)C1=O)CCCN1C(=O)c2cccc3cccc(c23)C1=O`, the AC50 entry is “inactive”.
Turning to `Cc1cc(C)n2nc(SCC(=O)N/N=C/c3ccccc3F)nc2n1`, the AC50 was 15.8 µM (active).
Consider `NCc1ccc(C(=O)O)cc1`, for which the activity, negative = inhibition is -4.79% [at 2.29 µM].
`COc1cccc(Nc2ncc3nc(-c4cccs4)c(=O)n(CCC#N)c3n2)c1`: the AC50 was 2.51 µM (active).
On to `O=c1onc2n1-c1cc(Br)ccc1OC2`, for which the AC50 was 0.794 µM (active).
In the case of `c1ccc(-c2cccc(N3CCC4(CCNCC4)CC3)c2)cc1`, the AC50 was 15.8 µM (active).
For the molecule `Cc1cc(C)nc(NS(=O)(=O)c2ccc(N)cc2)n1`, the AC50 entry is “inactive”.
Still for that read-out and setting: to `COc1ccccc1-c1ccc2ncnc(N3CCOCC3)c2c1` belongs 0.631 µM (active); to `Cc1ccc(-n2ncc3c2ncn2nc(-c4ccco4)nc32)c(C)c1`, “inactive”; to `COC(=O)c1ccc(C(NC(=O)c2ccco2)[C@]2(C)C[C@H]2C2CCCCC2)cc1` (stereo partly drawn), “inactive”.
Same read-out and setting: to `COC(=O)C1=C(NC(=O)c2cccs2)CCS1` belongs 2.51 µM (active).
Same read-out and setting: to `CC(=O)N(O)CCCCCNC(=O)CCC(=O)N(O)CCCCCNC(=O)CCC(=O)N(O)CCCCCN` belongs “inactive”.
For `COc1cccc(Cn2c(=O)cnc3cnc(Oc4cccc(Cl)c4)nc32)c1`, the AC50 was 12.6 µM (active).
The same measure, in the same setting: to `Cc1ccc2nc(NC(=O)CSc3nc4c(c(=O)n3C)SC(C)C4)sc2c1` (stereo not drawn) belongs 5.01 µM (active); to `Brc1ccc2ncnc(Nc3cccc4ccccc34)c2c1`, 1.58 µM (active).
In the case of `C#CCCCO/N=C1/C[C@@H](O)[C@@H](O)[C@@H]2[C@@H]3C(=O)N(CC)C(=O)[C@H]3CC[C@@H]12`, the activity, negative = inhibition was -3.56% [at 11.4 µM].
For the molecule `O=C(O)C[C@H](Cc1ccc2c(c1)OCO2)C(=O)O`, the activity, negative = inhibition is -20% [at 11.4 µM].
As for `COc1ncc2nc(-c3ccccc3)c(=O)n(-c3ccccc3)c2n1`, the AC50 is 2 µM (active).
The same measure, in the same setting: the same measure for `O=C(Nc1cccc(C(F)(F)F)c1)N(Cc1ccc(Cl)cc1)CC(O)C(F)(F)F` (stereo not drawn): 12.6 µM (active); for `CN(C)c1ncnc2ccc(-c3ccccc3C#N)cc12`: 0.398 µM (active).
Still for that read-out and setting: to `Cc1ccc(NC(=O)N/C=C/c2ccco2)cc1C` belongs 7.08 µM (active).
`CO[C@H]1COC(=O)[C@@H](C)COC(=O)[C@@H](COCc2ccccc2)NC(=O)C/C=C\[C@H]1C`: the activity, negative = inhibition was 3.03% [at 11.4 µM].
Same read-out and setting: to `CCc1cc2c(nc1CC)CCN(CC/C(C)=N/OC[C@@H](C)[C@H](OCc1ccccc1)C(C)C)C2` belongs -7.21% [at 11.4 µM].
With `CCOC(=O)Nc1ccc2c(c1)N(C(=O)CCN1CCN(C)CC1)c1ccccc1S2`, the AC50 result was “inactive”.
As to `Cc1sc(NC(=O)c2ccco2)c(C(c2ccncc2)N2CCOCC2)c1C` (stereo not drawn), the AC50 entry was “inactive”.
As for `N=C(N)SCCc1cnc[nH]1`, the AC50 result was “inactive”.
With `O=C1C2Sc3[nH]c(=O)sc3C(c3ccccc3)C2C(=O)N1c1ccccc1` (stereo not drawn), the AC50 entry was “inactive”.
For the molecule `COc1cccc(-c2nc(NCCc3c[nH]c4ccc(OC)cc34)c3ccccc3n2)c1`, the AC50 is 1.58 µM (active).
Turning to `CCc1cc2c(c(CC)n1)CCC(=O)N2Cc1ccc(-c2ccccc2-c2nn[nH]n2)cc1`, the AC50 result is “inactive”.
Still for that read-out and setting: the same measure for `Nc1c(S(=O)(=O)O)cc(Nc2cccc(S(N)(=O)=O)c2)c2c1C(=O)c1ccccc1C2=O`: 3.98 µM (active); for `CC(=O)NCCNc1nc(-c2cccc(NS(C)(=O)=O)c2)nc2ccccc12`: 15.8 µM (active); for `COc1ccc(C[C@@H]2c3cc(OC)c(OC)cc3CC[N@+]2(C)CCC(=O)OCCCCCOC(=O)CC[N@@+]2(C)CCc3cc(OC)c(OC)cc3[C@H]2Cc2ccc(OC)c(OC)c2)cc1OC`: “inactive”.
On the same count and under the same terms, to `CN(C(=O)C(Cl)Cl)c1ccc(OC(=O)c2ccco2)cc1` belongs “inactive”; to `COc1ccc(CNc2ncnc3ccc(-c4ccoc4)cc23)c(OC)c1`, 1.58 µM (active); to `COc1ccc(Oc2ncc3nc(-c4cccs4)c(=O)n(C)c3n2)cc1`, 3.16 µM (active).
On to `O=C(O)c1ccc2c3c1cccc3c(=O)n1c3ccccc3nc21`, for which the AC50 is 15.8 µM (active).
On the same count and under the same terms, to `COc1cccc(-c2nccc(N(C)Cc3ccco3)n2)c1` belongs 0.631 µM (active).
The same measure, in the same setting: to `CCN(CC)C(=O)CSc1nnc(CNc2ccc(F)cc2)o1` belongs “inactive”; to `CN(C)CCn1nnnc1SCC1=C(C(=O)O)N2C(=O)[C@@H](NC(=O)Cc3csc(N)n3)[C@@H]2SC1`, “inactive”.
Regarding `O=C(O)/C=C\C(=O)Nc1cccc2c1-c1ccccc1C2=O`, the AC50 was 2.51 µM (active).
Still for that read-out and setting: the same measure for `CS(=O)(=O)N1CCC2(CC1)CN(c1ccncc1)C2`: “inactive”; for `CN(C)c1ccc(N=Nc2cccc3ccoc23)cc1`: 0.251 µM (active).

The record behind these values is PubChem BioAssay AID1851 (National Center for Advancing Translational Sciences (NCATS), 2009).
